Consider twelve compounds from PubChem BioAssay (NCATS).

Structures are written as SMILES. Unmarked numbers belong to inactive results. Records with an inconclusive call do not appear. Calls of active or inactive are those of the source. Unless noted, calls come from the whole dose curve; as a rule, active = well fitted curve in the direction sought with a large enough effect; inconclusive = small, poorly fitted or top-dose-only effect, or another doubt; inactive = no such curve, though single readings can be large; an effect the other way counts as inactive or inconclusive.

Experiment [1] concerns the target Tyrosine-protein kinase Yes (Homo sapiens) (UniProt P07947). As to the kind of experiment: qHTS for small molecule inhibitors of Yes1 kinase: Primary Screen (AID 686947). Note: nearly all actives have a fitted effect of over 60% in size. Note: potency is the fitted concentration of half-maximal effect. In a few lines: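 Yes1 (4 nM) preincubated 20 min with compound, then 60 min room-temperature reaction with 0.1 mM ATP and 0.3 mg/mL poly(E4Y) in pH 7.5 Tris, 10 mM MgCl2. ADP measured by ADP-Glo luminescence, normalised to enzyme/no-enzyme controls.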

Experiment [2] can be described thus: qHTS for small molecule inhibitors of Yes1 kinase: Counter Assay (AID 686950).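 Note: no kinase present so only ADP-Glo detection of a fixed ADP amount is tested; luminescence from ADP-Glo reporting ADP in a fixed ATP and ADP mixture; series mostly up to about 77 µM; 0% = DMSO wells with ATP plus ADP and -100% = ATP-only wells without ADP.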 In a few lines: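 Enzyme-free ADP-Glo interference check: compounds were preincubated 20 min in buffer, then an ATP/ADP mix (0.08 mM ATP, 0.02 mM ADP final) was added for 60 min at room temperature before two-step ADP-Glo luminescence detection.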
Background: In qHTS, concentration-response curves come from the screen itself.

Experiment [3] in a line: qHTS assay for small molecule agonists of the antioxidant response element (ARE) signaling pathway (AID 651741; active = well fitted activation curve with a large enough effect in the signal ratio; the % refers to the signal ratio; note: potency is the fitted concentration of half-maximal effect). The note with it: HepG2 ARE-bla reporter, beta-lactamase FRET ratio, 16 h. The method in brief:
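Compounds in DMSO are pinned onto HepG2 ARE-bla cells (2,000/well) that were preincubated 5 h; plates stay 16 h at 37 C, then beta-lactamase activity is detected with LiveBLAzer B/G substrate by fluorescence.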

Experiment [4] in a line: qHTS assay for small molecule activators of the p53 signaling pathway (AID 651743; active = well fitted activation curve with a large enough effect in the signal ratio, not every such curve was filed as active; the % refers to the signal ratio; note: series mostly up to about 92 µM; % of control where 0% means no effect). The following applies: HCT-116 p53RE-bla, beta-lactamase FRET ratio, 16 h; active compounds read high. The method in brief: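 Cell-based beta-lactamase reporter (p53 response elements, HCT-116 background). After a 5-hour preincubation, cells received compound for 16 hours at 37 C; substrate development ran 2 hours at room temperature.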

The nature of experiment [5]: qHTS assay for small molecule activators of the nuclear factor-kappa B (NF-kB) signaling pathway (AID 651749; active = well fitted activation curve with a large enough effect in the signal ratio; the % refers to the signal ratio; note: series mostly up to about 77 µM; % of control where 0% means no effect). The following applies: NF-kB-bla ME-180 cells, beta-lactamase FRET ratio, 16 h; active compounds read high. The source says:
National Center for Advancing Translational Sciences [NCATS] NIH Chemical Genomics Center [NCGC] U.S. Environmental Protection Agency [EPA] National Institutes of Environmental Health Sciences [NIEHS] National Toxicology Program [NTP] Assay Overview: Transcription factors and their stimulated target gene expression play pivotal roles across many cellular processes including responses to environmental stimuli. Proper regulation of associated pathways is critical to maintain cell health and function. Constitutive activation of transcription factor pathways has been implicated in tumors as it may block cellular functions such as apoptosis and lead to invasion and metastasis. One important transcription factor that stimulates gene expression in response to cytokines, UV radiation, and other stimuli is nuclear factor-kappa B (NF-kB). To measure activation of the NF-kB pathway, the NF-kB-bla ME-180 cell line stably expressed beta-lactamase reporter gene under the regulation of a NF-kB response element was obtained from Invitrogen. This assay allows measurement of the NF-kB pathway activity induced by compounds in a ME-180 cell line. This system quantitates NF-kB activity using a FRET-based assay system where beta-lactamase expression disrupts FRET, allowing for fluorescent measurement of activity. […]

Experiment [6] concerns the target Tumor necrosis factor (Homo sapiens) (UniProt P01375). As to the kind of experiment: qHTS assay to identify small molecules that stimulate Tumor Necrosis Factor-alpha (TNF-alpha) secretion (AID 651757; active = well fitted curve in the direction sought with a large enough effect in the signal ratio; the % refers to the signal ratio; note: 0% is about no effect). In a few lines: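 THP-1 cells (3000/well) exposed to compounds 17 hrs at 37 C. Secreted TNF-alpha detected by HTRF with cryptate- and XL665-labeled anti-TNF-alpha antibodies after 3 hr at room temperature.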

The nature of experiment [7]: qHTS assay to identify small molecules that stimulate interleukin-8 (IL-8) secretion (AID 651758; active = well fitted activation curve with a large enough effect in the signal ratio; the % refers to the signal ratio; note: 0% is about no effect). In a few lines:
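THP-1, 2000 cells/well; cpd 16 h, 37 C; add cryptate + XL665 anti-IL-8 Abs; RT 1-3 h; TR-FRET read.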

Experiment [8] in a line: qHTS assay for environmental chemicals that activate the Aryl hydrocarbon Receptor (AhR) signaling pathway (AID 651777). Note: % of control where 0% means no effect; nearly all actives have a fitted effect of over 15% in size. The following applies: 1A2-DRE human hepatoma cells, luciferase, 24 h; active compounds read high. In a few lines: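 AhR activation is scored as a rise in luciferase from a stable DRE–CYP1A2 promoter construct in human hepatoma cells. Treatment lasts 24 hr at 37 C; detection uses One-Glo after 30 min at room temperature.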

Experiment [9] concerns the target Peroxisome proliferator-activated receptor alpha (Homo sapiens) (UniProt Q07869). Description: qHTS assay for small molecule agonists of the peroxisome proliferator-activated receptor alpha (PPARalpha) signaling pathway (AID 651778). For max response: % of control where 0% means no effect. Note: potency is the fitted concentration of half-maximal effect. The following applies: PathHunter PPARalpha complementation, chemiluminescence, 6 h; max response: active compounds read high. In a few lines: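 Cells plated at 2,000/well and held overnight at 37 C, 5% CO2, then compound added by pin tool for 6 hr; after PathHunter detection reagent and 60 min at room temperature, chemiluminescence from enzyme complementation was read.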

Experiment [10] addresses Nuclear receptor ROR-gamma (Homo sapiens) (UniProt P51449). As to the kind of experiment: qHTS assay for small molecule antagonists of the retinoid-related orphan receptor gamma (ROR-gamma) signaling pathway (AID 651802).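 Note: luciferase reporter luminescence driven by ROR response element; series mostly up to about 92 µM; % is set by controls: 0 for no effect and ±100 for the full control effect; nearly all actives have a fitted effect of over 60% in size.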 From the text: National Center for Advancing Translational Sciences [NCATS]
NIH Chemical Genomics Center [NCGC]
National Institutes of Environmental Health Sciences [NIEHS]
National Toxicology Program [NTP]
Nuclear steroid hormone receptors are involved in many biological processes including inflammatory responses, cell proliferation, and apoptosis. Environmental factors or compounds disrupting these nuclear receptor pathways and gene expression may promote susceptibility to immunotoxicants and autoimmune diseases. One important group of these expression factors are the retinoid-related orphan receptors. […]
The CHO cell-based assay utilizes a TET-inducible ROR expression factor and ROR response element-LUC reporter gene. Reporter activity was induced using doxycycline and measured after 16hr incubation. Luminescence was read using Viewlux (PerkinElmer), where a decrease in reporter activity would show a decrease in luminescence.
1,000 cells in 4 uL/well were dispensed into white wall/solid bottom 1536-well plates using a Multidrop Combi (Thermo Scientific) dispenser. […] After 16hr incubation at 37C and 5% CO2, 5uL one-glo (promega) was added to each plate and following 30 min incubation at room temperature, luminescence was quantified on a ViewLux (PerkinElmer) plate reader.

Sequence of Peroxisome proliferator-activated receptor alpha (Homo sapiens) (Q07869 whole entry, looked up): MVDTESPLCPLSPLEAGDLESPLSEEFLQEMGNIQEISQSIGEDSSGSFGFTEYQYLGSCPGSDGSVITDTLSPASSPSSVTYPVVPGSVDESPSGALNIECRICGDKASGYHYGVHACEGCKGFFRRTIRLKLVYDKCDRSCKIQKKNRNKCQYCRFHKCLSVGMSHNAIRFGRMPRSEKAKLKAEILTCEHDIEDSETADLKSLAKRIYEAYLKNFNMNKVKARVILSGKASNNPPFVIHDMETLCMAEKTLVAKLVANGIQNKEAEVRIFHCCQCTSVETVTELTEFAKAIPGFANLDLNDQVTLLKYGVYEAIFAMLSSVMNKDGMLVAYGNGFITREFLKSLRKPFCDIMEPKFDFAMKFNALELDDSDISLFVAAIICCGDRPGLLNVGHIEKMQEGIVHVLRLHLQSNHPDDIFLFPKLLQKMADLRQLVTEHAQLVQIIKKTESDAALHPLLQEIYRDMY
Sequence of Tyrosine-protein kinase Yes (Homo sapiens) (P07947 whole entry, looked up): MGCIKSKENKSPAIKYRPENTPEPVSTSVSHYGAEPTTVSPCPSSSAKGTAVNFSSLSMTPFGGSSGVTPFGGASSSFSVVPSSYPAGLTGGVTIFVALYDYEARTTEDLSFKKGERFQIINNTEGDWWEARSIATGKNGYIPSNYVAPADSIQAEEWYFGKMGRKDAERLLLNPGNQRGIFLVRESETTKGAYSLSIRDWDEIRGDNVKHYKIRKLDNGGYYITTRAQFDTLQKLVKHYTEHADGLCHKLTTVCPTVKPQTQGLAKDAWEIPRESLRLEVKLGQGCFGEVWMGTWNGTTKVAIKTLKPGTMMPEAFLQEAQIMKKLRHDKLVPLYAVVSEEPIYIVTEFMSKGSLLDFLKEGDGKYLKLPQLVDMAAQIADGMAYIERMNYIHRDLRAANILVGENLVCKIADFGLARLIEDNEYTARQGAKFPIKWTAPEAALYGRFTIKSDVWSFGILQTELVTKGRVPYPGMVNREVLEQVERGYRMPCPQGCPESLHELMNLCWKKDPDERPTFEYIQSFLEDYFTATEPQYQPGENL
Sequence of Nuclear receptor ROR-gamma (Homo sapiens) (P51449 whole entry, looked up): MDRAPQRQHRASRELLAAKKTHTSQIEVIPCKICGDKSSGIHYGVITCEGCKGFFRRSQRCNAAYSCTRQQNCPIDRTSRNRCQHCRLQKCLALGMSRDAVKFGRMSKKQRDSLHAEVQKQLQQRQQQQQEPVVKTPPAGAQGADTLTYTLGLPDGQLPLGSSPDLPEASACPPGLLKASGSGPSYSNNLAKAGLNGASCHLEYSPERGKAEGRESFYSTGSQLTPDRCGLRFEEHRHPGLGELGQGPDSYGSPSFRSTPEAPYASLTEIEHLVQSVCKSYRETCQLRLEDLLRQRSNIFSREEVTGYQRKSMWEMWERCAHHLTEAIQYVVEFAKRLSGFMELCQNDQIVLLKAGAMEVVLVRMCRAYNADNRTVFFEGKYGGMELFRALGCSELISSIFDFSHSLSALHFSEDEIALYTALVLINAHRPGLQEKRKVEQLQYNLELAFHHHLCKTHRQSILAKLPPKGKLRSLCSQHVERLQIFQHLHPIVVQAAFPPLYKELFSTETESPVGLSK
Sequence of Tumor necrosis factor (Homo sapiens) (P01375 whole entry, looked up): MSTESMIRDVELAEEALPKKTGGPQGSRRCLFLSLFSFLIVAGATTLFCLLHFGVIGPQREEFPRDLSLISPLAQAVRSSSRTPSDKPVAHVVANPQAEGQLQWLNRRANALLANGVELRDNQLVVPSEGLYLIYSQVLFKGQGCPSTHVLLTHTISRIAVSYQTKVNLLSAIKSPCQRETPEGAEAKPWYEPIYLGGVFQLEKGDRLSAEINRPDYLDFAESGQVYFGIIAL

Consider `C=CCNC1=C2C[C@@H](C)C[C@H](OC)[C@@H](O)[C@@H](C)C=C(C)[C@H](OC(N)=O)[C@@H](OC)C=CC=C(C)C(=O)NC(=CC1=O)C2=O`, for which the Potency entry in experiment [1] is “inactive”. The compound was called inactive in experiment [2].

For `Cc1cc(O)c2c(c1)C(=O)c1cccc(O)c1C2=O`, in [3], the Potency was 26.6 µM (active). Besides, the activation in [4] is -1.77%; in [5] it was -0.078%; in [8], 0.266%. Further, the result in experiment [6], in experiment [7] and in experiment [10] was inactive. Further, the max response in experiment [9] is -1.41%.

Turning to `N#Cc1c(NC(=O)c2cccc3ccccc23)sc2c1CCCC2`, in experiment [1], the Potency result is “inactive”. The call in experiment [2] was inactive.

In the case of `OC[C@@H](O)[C@@H](O)[C@H](O)[C@@H](O)CO`, the activation in [4] is -2.74%; in experiment [5], -0.0055%; in experiment [8], 0.287%. Besides, the max response in experiment [9] was -1.39%.

On to `N#Cc1ccc(COC[C@H]2O[C@@H](n3c(NCc4ccc(Cl)c(Cl)c4)nc4c(N)ncnc43)[C@@H](O)[C@@H]2O)cc1`, for which, in experiment [1], the Potency is 0.487 µM (active). The compound was classed as inactive in [2].

For the compound `COc1cc2c(cc1OC)[C@@H]1C(=O)c3ccc4c(c3O[C@@H]1CO2)C=CC(C)(C)O4`, the Potency result in experiment [1] is “inactive”. Further, the call in [2] was inactive.

Regarding `CC(C=CC1=C(C)CCCC1(C)C)=CC=CC(C)=CC(=O)Nc1ccc(O)cc1`, the activation in experiment [4] is 0.252%; in [8], -5.07%. Also, the Potency in experiment [9] was 8.91 µM (active).

Regarding `Cn1c(Nc2ccc(C(F)(F)F)cc2)nc2cc(Oc3ccnc(-c4ncc(C(F)(F)F)[nH]4)c3)ccc21`, the outcome in [2] was inactive.

Take `O=C1c2cccc(O)c2C(=O)c2c(O)cc(CO)cc21`: the activation in experiment [4] was 6.22%; in [8] it was 2.38%. The max response in [9] is -2.01%.

On to `COc1cc(C)c(Sc2cnc(NC(=O)c3ccc(CNC(C)C(C)(C)C)cc3)s2)cc1C(=O)N1CCN(C(C)=O)CC1` (stereo not drawn), for which the Potency in experiment [1] was 0.0547 µM (active). Further, the compound was called inactive in [2].

Consider `N#Cc1cc(NC(=O)Nc2nnc(-c3ccncc3)s2)ccc1-c1cn[nH]c1`, for which the compound was called inactive in [2].

As to `C[C@]12CC[C@@H]3c4ccc(O)cc4CC[C@H]3[C@H]1CC[C@H]2O`, the activation in experiment [4] is 13.4%; in experiment [8], 2.62%. The max response in experiment [9] was -1.17%.
